Experimental data as given in PubChem BioAssay AID1745847 (National Center for Advancing Translational Sciences (NCATS), 2022).
Hit rate of the full screen: of about 2,100 compounds, about 670 (32%) were called active. Another 50% or so got no clear call; they are omitted. Calls come from the whole dose curve; as a rule, active = well fitted inhibition curve with a large enough effect; inconclusive = small, poorly fitted or top-dose-only effect; inactive = no such curve, though single readings can be large or run the other way. Some of the results follow.

Assay: CMV-Luciferase Counterscreen for Inhibitors of ATXN expression; note: nearly all actives have a fitted effect of over 55% in size
Conditions: HEK-293 CMV-luciferase reporter, luminescence, 24 h; series mostly up to 57.5 µM; activity change, negative = inhibition: at the top concentration
% is set by controls: 0 for no effect and ±100 for the full control effect; potency is the fitted concentration of half-maximal effect.

Structure (SMILES)	Potency	activity change, negative = inhibition
N/C(=C\C(=O)c1cc(Cl)ccc1O)C(Cl)(Cl)Cl	–	21.6% [at 11.4 µM] (inactive)
O=C(CSCC(=O)Nc1ccccc1)N/N=C/c1c(O)ccc2ccccc12	0.501 µM (active)	–
O=c1c2c(nc3c(-c4cccc(Br)c4)c[nH]n13)CCCC2	3.55 µM (active)	–
COc1cc([N+](=O)[O-])cc(/C=N/NC(=O)C(C)Nc2cccc3ccccc23)c1O (centres undefined)	–	8.76% [at 11.4 µM] (inactive)
N#CC1=C(N)N2C(=C(C#N)C1c1ccc(Br)cc1)Nc1ccccc12 (centres undefined)	0.631 µM (active)	–
COc1cccc(/C=N/NC(=O)c2ccc(-c3ccccc3)cc2)c1O	2 µM (active)	–
O=C(N/N=C(\Cc1ncc[nH]1)c1ccccc1)c1cccnc1	3.98 µM (active)	–
O=C(NCc1ccccc1C(F)(F)F)c1cccc2c1C(=O)c1ccc(N3CCC(N4CCCCC4)CC3)cc1S2(=O)=O	–	34.1% [at 11.4 µM] (inactive)
O=C(c1ccoc1)N1CCN(c2cc(-c3ccccc3)nc3cc(-c4ccccc4)nn23)CC1	10 µM (active)	–
COc1cccc(C(=O)Nc2nc(-c3ccc(S(=O)(=O)N4CCOCC4)cc3)cs2)c1	2.82 µM (active)	–
CCc1ccc(-n2cc(-c3ccc(F)cc3)[n+]3c2SCCC3)cc1	17.8 µM (active)	–
COc1ccccc1CNc1nc(NCc2cccc(OC)c2OC)c2sccc2n1	17.8 µM (active)	–
COc1ccc(Cc2nnc(N/N=C/c3ccc(O)cc3)[nH]c2=O)cc1OC	0.891 µM (active)	–
O=C(Nc1ccc2c(c1)CCC2)C1CCN(c2c3c(nc4ncnn24)CCC3)CC1	7.08 µM (active)	–
COc1ccc(-c2csc(NC(=O)c3ccc(OCC(=O)N4CCOCC4)c(OC)c3)n2)cc1OC	14.1 µM (active)	–
COc1cc(CNCc2ccncc2)cc(Br)c1OCc1ccccc1F	2 µM (active)	–
CN(C)CCCNc1nc2cc(-c3cccc(Cl)c3)sc2c(=O)n1C	–	-10.1% (inactive)
O=C(N/N=C/c1c(O)ccc2ccccc12)c1cccc(C(F)(F)F)c1	2.82 µM (active)	–
Cn1c(=O)c2c(nc(SCCN3CCOCC3)n2Cc2cccc3ccccc23)n(C)c1=O	–	-18.8% [at 11.4 µM] (inactive)
CCCCN(C=O)c1c(CC)nc2ccc(C(=O)Nc3cc(-c4ccccc4)ccc3OC)cn12	22.4 µM (active)	–
COc1cc2c3nnc(-c4ccc(F)cc4)c-3cn(Cc3ccc(C)cc3)c2cc1OC	–	16.9% (inactive)
O=[N+]([O-])c1cc(Cl)c(O)c2ncccc12	8.91 µM (active)	–
Nc1nc(NCCCN2CCOCC2)nc(Nc2ccccc2F)c1[N+](=O)[O-]	–	-23.9% (inactive)

Structure (SMILES)	Potency	activity change, negative = inhibition
CSCC[C@H](NC(=O)OC(C)(C)C)C(=O)N/N=C/c1cccc2cccnc12	–	-26.9% (inactive)
COc1cc(/C=N/Nc2snc(SC)c2C#N)cc(OC)c1OC	–	1.9% (inactive)
O=C(c1ccc(-c2nnc(Nc3cccc(Cl)c3)c3ccccc23)cc1)N1C[C@H]2C[C@H](C1)c1cccc(=O)n1C2	–	46% [at 11.4 µM] (inactive)
O=S(=O)(c1ccccc1)N1CCN(c2ccnc3cc(Cl)ccc23)CC1	22.4 µM (active)	–
O=C1Nc2c(Br)cc(Br)c3cccc1c23	–	-4.4% (inactive)
Oc1c(C(c2ccccn2)N2CCCCC2)cc(Cl)c2cccnc12 (centres undefined)	–	-10.9% (inactive)
CC(C)(C)c1ccc(OCCn2nc(C(=O)O)c3ccccc3c2=O)cc1	–	-11.4% (inactive)
O=c1c2c(-c3ccccc3)csc2nc2c3ccccc3c(NCCN3CCOCC3)nn12	–	-12% [at 11.4 µM] (inactive)
Cc1cccc(OCC(=O)NCC(=O)N/N=C/c2cc(Br)cc(Br)c2O)c1	5.01 µM (active)	–
CCCNC(=O)c1ccc2c(=O)c(O)c(-c3cccc(Br)c3)[nH]c2c1	20 µM (active)	–
COc1cnc(-c2ccccn2)nc1NC(C)C	8.91 µM (active)	–
Cc1ccnc(NC(=S)N2CCN(c3cccc(C(F)(F)F)c3)CC2)c1	–	410% (inactive)
CC1(C)Cc2c(c(-c3ccco3)nc3sc4c(NCCN5CCOCC5)ncnc4c23)CO1	–	7.14% (inactive)
CN(C)CCNc1ncnc2c1ncn2[C@H]1CN(Cc2ccc(-c3ccccc3)cc2)C[C@@H](CO)O1	–	-29.3% (inactive)
Cc1ccccc1C(=O)N/N=C/c1ccc([N+](=O)[O-])s1	11.2 µM (active)	–
COc1cc(C(=O)O/N=C(\N)Cc2ccc([N+](=O)[O-])cc2)cc(OC)c1OC	–	-6.35% [at 11.4 µM] (inactive)
COC(=O)c1cc(NC(=O)c2cc(-c3ccc(C(F)(F)F)cc3)oc2C(F)(F)F)ccc1N1CCOCC1	22.4 µM (active)	–
O=C(CCC(=O)Nc1ccc(Br)cc1)N/N=C/c1ccccc1O	1.26 µM (active)	–
COc1ccc(CC(N)c2csc(NC(=O)c3cccc(OC(F)(F)F)c3)n2)cc1 (centres undefined)	28.2 µM (active)	–
S=C(NCc1cccnc1)Nc1ccc(Oc2ccc(Cl)cc2)cc1	10 µM (active)	–
COc1ccc(/C=C/C(=O)c2cc3cccc(OC)c3oc2=O)cc1	–	30% (inactive)
COc1ccc(CSCC(=O)N/N=C/c2ccccc2O)cc1	25.1 µM (active)	–
Cc1ccc(-c2nc3cc(Br)cnc3nc2-c2ccc(C)cc2)cc1	–	-25.9% [at 11.4 µM] (inactive)

Structure (SMILES)	Potency	activity change, negative = inhibition
CCCCC(=O)N(CCOC)c1nnc(-c2ccccc2C)s1	–	-14.2% (inactive)
COc1ccccc1N(CC(=O)NCCSCc1ccc(C)cc1)S(=O)(=O)c1ccccc1	22.4 µM (active)	–
CCn1cc(C(=O)NCc2cccc(F)c2)c(=O)c2cc(F)c(N3CCN(C(=O)c4ccco4)CC3)cc21	15.8 µM (active)	–
Cc1cnc(NC(=O)C2CC(=O)N(c3cccc(Cl)c3)C2)s1 (centres undefined)	–	51.5% [at 11.4 µM] (inactive)
Cc1ccc(NC(=O)CSc2ccc(Br)cc2)cc1S(=O)(=O)N1CCOCC1	22.4 µM (active)	–
CC(=O)NC(c1cccs1)c1cc([N+](=O)[O-])c2cccnc2c1O (centres undefined)	10 µM (active)	–
Cc1ccc(C(C[N+](=O)[O-])Sc2ccc(N)cc2)cc1 (centres undefined)	–	52% [at 11.4 µM] (inactive)
Cc1cc(C)c2nc(N(CCCN(C)C)C(=O)c3ccc4c(c3)OCCO4)sc2c1	28.2 µM (active)	–
Nc1ccc(OC(=O)Nc2ccc(O)cc2)cc1	12.6 µM (active)	–
CCN1CCN(CCCNC(=O)c2ccc(/C=C3/Sc4ccccc4N(Cc4ccccc4F)C3=O)cc2)CC1	–	12.2% (inactive)
O=C(N/N=C/c1cc([N+](=O)[O-])ccc1O)c1cccc(N2CCCC2=O)c1	7.94 µM (active)	–
c1ccc(COc2ncnc3c2ncn3CCCN2CCN(Cc3cccc4ccccc34)CC2)cc1	14.1 µM (active)	–
CC(=O)c1cccc(-c2csc3ncnc(Sc4nnnn4C)c23)c1	8.91 µM (active)	–
COc1ccccc1C(=O)Nc1nc(-c2ccc(S(=O)(=O)N3CCOCC3)cc2)cs1	1.58 µM (active)	–
COc1ccc(NC(C)C(=O)N/N=C/c2c(O)ccc3ccccc23)cc1 (centres undefined)	6.31 µM (active)	–
COc1cc(/C=C/c2ccc3cccc(O)c3n2)cc(OC)c1OC	–	16.4% (inactive)
CCOC(=O)c1c(SCCN2CCCCC2)n(-c2ccccc2)c(=S)n(-c2ccccc2)c1=O	22.4 µM (active)	–
CN(C)C(=O)CSc1nc(-c2ccccc2)nc2c1CCCC2	–	-18.6% (inactive)
CC1CCN(Cc2c(C(=O)N/N=C/c3ccccc3O)nnn2-c2nonc2N)CC1	1.58 µM (active)	–
COc1cccc(CN(C)C(=O)c2ccc(OCC(=O)Nc3cccc(C(F)(F)F)c3)c(OC)c2)c1	7.08 µM (active)	–
Cc1cc(OCc2nc(N)nc(N)c2-c2ccc(Cl)c(Cl)c2)ccc1[N+](=O)[O-]	0.316 µM (active)	–
CC(C)(C)c1nnc(N/N=C/c2ccccc2O)n(N)c1=O	1.26 µM (active)	–
CCOC(=O)c1cnc(-n2nc(C)cc2C)nc1NC1CCCC1	1.78 µM (active)	–

Structure (SMILES)	Potency	activity change, negative = inhibition
N#Cc1ccc(/C=C\c2nccc3c2[nH]c2ccccc23)cc1	–	-24% [at 11.4 µM] (inactive)
Cn1c(-[n+]2c(-c3ccccc3)cc(-c3ccccc3)cc2-c2ccccc2)nc2c([N+](=O)[O-])cccc21	–	0.1% [at 11.4 µM] (inactive)
CC1=CC(C)(C)Nc2ccc(OC(=O)CN3C(=O)c4cccc5cccc(c45)C3=O)cc21	15.8 µM (active)	–
CSc1nc(-c2ccc(Cl)cc2)nc(N)c1C#N	–	-7.46% [at 11.4 µM] (inactive)
C/C(=N\NC(=O)Cc1ccc(Cl)cc1)c1ccccc1O	11.2 µM (active)	–
NNC(=O)c1nc(-c2ccccc2)cc(-c2ccccc2)n1	–	23.1% (inactive)
CCCC/C(C)=N/NC(=O)c1cn(-c2ccccc2)nc1-c1ccccc1	–	-28.6% [at 11.4 µM] (inactive)
O=c1c(Cc2ccccc2)c(O)nc2n1CCS2	–	-22.8% (inactive)
Cc1nc2ccc(NC(=O)c3cccc(S(=O)(=O)N(C)c4ccccc4)c3)cc2s1	3.55 µM (active)	–
Nc1nc(N)c2cc(Sc3ccc4ccccc4c3)ccc2n1	10 µM (active)	–
Cc1ccc(C)c(OCCCC(=O)Nc2nccs2)c1	–	6.11% (inactive)
Cc1cc(N/N=C\c2ccc(Br)cc2)nc(-n2nc(C)cc2C)n1	–	1.75% (inactive)
Cc1ccc(C)c(NC(=O)c2ccccc2NS(=O)(=O)c2cc([N+](=O)[O-])ccc2C)c1	1 µM (active)	–
Cc1ccccc1C(=O)N1CCN(c2ccc(NC(=O)c3ccco3)cc2Cl)CC1	12.6 µM (active)	–
CN(C)S(=O)(=O)c1cccc(N2C(=O)CC3(CCCCC3)CC2=O)c1	–	-19.6% [at 11.4 µM] (inactive)
Cc1cccc(N=C2NN=C(c3c(C)[nH]c4ccccc34)CS2)c1	12.6 µM (active)	–
COc1cc(C#Cc2c(-c3cncn3C)n(C)c3ccc(-c4cnc(OC)nc4)cc23)cc(OC)c1	3.55 µM (active)	–
Cc1ccc(S(=O)(=O)c2cc3cc(Br)ccc3oc2=O)cc1	–	-15.7% (inactive)
O=C(N/N=C/c1sc(N2CCOCC2)nc1-c1ccccc1)c1ccccc1O	12.6 µM (active)	–
COc1ccccc1-c1ccc2c(c1)C(C)(Cc1cccc(F)c1)C(=O)N2 (centres undefined)	28.2 µM (active)	–
